In article PMC12136788 one finds binding signal data, which are given here for 22 molecules.

T1: UNK ZnF1-3 (human, UniProt Q9C0B0 31-174)
T1 sequence: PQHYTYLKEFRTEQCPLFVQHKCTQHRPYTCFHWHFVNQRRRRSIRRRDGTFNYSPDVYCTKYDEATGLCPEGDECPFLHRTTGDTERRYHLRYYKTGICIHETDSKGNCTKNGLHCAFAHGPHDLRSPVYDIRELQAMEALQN

B1: chr16:94664741:94664742:+_ENSMUSG00000040785_ENSMUST00000117648|mus_hu|mus_mus_mus_hu_False|8_68 (ssRNA)
RNA: GGGAGUUCUACAGUCCGACGAUCUGGUACUGAUCUUGGUAGCUGAUAUUCAGGAGAAAGGCUGGCCAAAGGUGUGUAUAUGCUGGUGUACUGGGGCAAACCUGGUAACACGUUUAUGUAUGCUGGCCGCUGGGUGAUGAUAUCCAACAGAGGAUUGAGCAUCA
B2: chrX:53596632:53596633:-_ENSG00000086758_ENST00000262854|hu_mus|FALSE|FALSE (ssRNA)
RNA: GGGAGUUCUACAGUCCGACGAUCGGCGUGCUUCUCUGUACUCUCAGCCAUAGCAAGCGCCCGUCCCAGGGCUGCUUUCACUUCAUUCACUAGGGCCACUUGAGCAUCUGUGCCACUCCCCGCAGCAGCCAGACUUGCAAGGAACAACAGAGGAUUGAGCAUCA
B3: chr12:39756943:39756944:-_ENSG00000139116_ENST00000544797|hu_mus|hu_hu_hu_mus_False|18_98 (ssRNA)
RNA: GGGAGUUCUACAGUCCGACGAUCGGUUUGGCUGUUACCCCCGAGGGAAUCCUGCAAGAGUCUUGUCAGCUUAGAGUCUCUGUAAGGGACAUGGGUGGCUCUCUUGCUCUUGUCCCCCAAGGCACUUAUUACAUUCCCAAGAGCCAACAGAGGAUUGAGCAUCA
B4: chr12:96663167:96663168:+_ENSG00000111145_ENST00000228741|hu_mus|FALSE|FALSE (ssRNA)
RNA: GGGAGUUCUACAGUCCGACGAUCUCUGGGUCCACAGGAGAAUCAUGGUAGUUGGAAGAAAAGGAAUCAACAGGCAGACUUACAGUCAUGGGAACAUUUCCAACCAGCGUUUAUAGUUUAAAGGUCGACAGAAGGUCAUCUUGUCAACAGAGGAUUGAGCAUCA
B5: chr7:75932113:75932114:+_ENSG00000106211_ENST00000248553|hu_hu|hu_hu_hu_mus_False|8_48 (ssRNA)
RNA: GGGAGUUCUACAGUCCGACGAUCCUGCGACCACUCAUCGGGCAACCGGGGCACCCCGAAAGCUUGAUCGAAGAGGCGGCUGUGUGCGUACCAGUCGUCCCGGAAUGGUUCCCAGCUCGGGCUCCGCAGCGAGAAGGAGGGCACCAACAGAGGAUUGAGCAUCA
B6: 19974894_19982776_1293_CDS_ENSMUSG00000002428_ENSMUST00000002502|mouse|control|control (ssRNA)
RNA: GGGAGUUCUACAGUCCGACGAUCAAUGUACUGUACAGAAAUUUUUCUUCUCUUAGGGCAGACGCUAGACAGCUGCGACAGAGUACAGCUACUCUUCUCCGGAGUUCCUGAAAUACUGGGUUCUUCACCACACGUGGAUGACUCCAACAGAGGAUUGAGCAUCA
B7: chr1:151206805:151206806:+_ENSG00000143398_ENST00000349792|hu_hu|FALSE|FALSE (ssRNA)
RNA: GGGAGUUCUACAGUCCGACGAUCCUUCUCUCGCUCUUUCUGGGAAGCCCGCCGUUUGUAGGUUGAGCCUUUGAGGUCAUAUUUGAUAUGCAUUUUUACCGAUCUUGGUAAAAGAUUGUUCAUCACCACAAUCCGAAUGUUCUUCAACAGAGGAUUGAGCAUCA
B8: chr17:64801638:64801639:+_ENSG00000154229_ENST00000413366|hu_mus|hu_hu_hu_mus_False|78_98 (ssRNA)
RNA: GGGAGUUCUACAGUCCGACGAUCUAUAUAUAUAUAUAUAUACACACACAUAUAUAGUAAGAGCCUAGUUAAACGUGUAAAGUAGCCAUUCAUUUUUAAAAUUACAUCUACAUUAAAAAAUUAAUAUAUCUGAUAGAGUGCCAGCAACAGAGGAUUGAGCAUCA
B9: chr4:175231952:175231953:+_ENSG00000164118_ENST00000503780|hu_hu|motif|central (ssRNA)
RNA: GGGAGUUCUACAGUCCGACGAUCAUUCAGAAGGUCCAUGUCACUACAAGAAGCGUAGUCUUCACUAACUUCAUUAAACUCGGUAAAUUCAUCAUUCUUUUUAGACAAAAGCAUUUCUGUUUCAAGAAGAGUGACACGACUAAGCAACAGAGGAUUGAGCAUCA
B10: chr1:95362928:95362929:-_ENSG00000117519_ENST00000538964|hu_hu|motif|central (ssRNA)
RNA: GGGAGUUCUACAGUCCGACGAUCAGACCACAUUUAGCAAUAAGCAUGAGUUUAGUCUUCCAUGUAGAAACCAGAUACACGGAACUGUAAAAAAAAAAAAAAAAAAAAAAAGUUUCCUAUUGUUUGAAAAUACCAGUUUAAUAUCAACAGAGGAUUGAGCAUCA
B11: chr7:90019630:90019631:+_ENSMUSG00000057706_ENSMUST00000082237|mus_hu|motif|central (ssRNA)
RNA: GGGAGUUCUACAGUCCGACGAUCUAUAUCACUGAAUAGAAAAUAUGCUGGGUGAAGCAGAUCUAGAAGAUUUGUCUGAACCGGUAAAAUCUCCAUCCCAACAGAAUACUGUUCAAAACAUUACACAUUUUAUGGUUGUAAUUCCAACAGAGGAUUGAGCAUCA
B12: chr17:64801638:64801639:+_ENSG00000154229_ENST00000413366|hu_mus|hu_hu_hu_mus_False|1_98 (ssRNA)
RNA: B8 RNA with G60A, G62C, A142C, G143A
B13: 135118432_135118552_3022_ncRNA_ENSMUSG00000030795_ENSMUST00000128851|mouse|control|control (ssRNA)
RNA: GGGAGUUCUACAGUCCGACGAUCAUGAGCAAUACACUCAAGAUCUUUCUUGUAGUCCACACCUUCCUUCCCAGAUCUAGUUCCUAUAUAUUUGUCUGAGUACAUAUGUAGAAUUGCAUUGACAUCACUAUUUAAUAUAAAUAUCAACAGAGGAUUGAGCAUCA
B14: chr11:9468696:9468697:+_ENSG00000205339_ENST00000379719|hu_hu|FALSE|FALSE (ssRNA)
RNA: GGGAGUUCUACAGUCCGACGAUCCAUUAACAAUAAUGUGAAAAUUAGAAUUAUGAAUUCAAAAAGCAGUGAAGUCUGAAAAUUUAAAAAGUAGACUAGGUAUUAGGGGAUUAAAGGUAAAGGAAGACGAGAAUGUUUCUUUAACAACAGAGGAUUGAGCAUCA
B15: chr3:25639645:25639646:-_ENSG00000077097_ENST00000264331|hu_mus|FALSE|FALSE (ssRNA)
RNA: GGGAGUUCUACAGUCCGACGAUCAUCAGACAACACAUGACAUUUCAAUGAGUAAAAAAGAGCAUAAAACUGUAUGUGUAAGAACAAAAUGUUAAAAGGCCUACCACAAUAAUAAAAAACCAUCAAUUACAUCAUCACAUUAAACAACAGAGGAUUGAGCAUCA
B16: chr17:64801638:64801639:+_ENSG00000154229_ENST00000413366|hu_mus|hu_hu_hu_mus_False|28_88 (ssRNA)
RNA: B8 RNA with U38C, C42U, A43G, C44U, A53G, G60A, G62C, A114U
B17: chr5:69964302:69964303:+_ENSMUSG00000029208_ENSMUST00000154728|mus_hu|FALSE|FALSE (ssRNA)
RNA: GGGAGUUCUACAGUCCGACGAUCUGCAGUCUGGUUUGUUCGUUGGCUGAAUAAACAUGGGAGCUGAGAGCUCUGGAGAAAUACAGCCAUUUACUGGCUGUGAAAUCUCAAGUUAACUACUCUAAAAUCGCUUCGAUUAUGAAACAACAGAGGAUUGAGCAUCA
B18: chr1:84720644:84720645:-_ENSMUSG00000026219_ENSMUST00000027421|mus_hu|FALSE|FALSE (ssRNA)
RNA: GGGAGUUCUACAGUCCGACGAUCUGAAUUUUAAAUUAGAUCUUAACUGGAGAGAACAUGGGACAACAGAAGCCCAUGGGUAACGAAAAUUUGAGAACUGUGAGUUGUAUACAAAAAAAAAACUGUGAGCUGCACAGAUAAUAACAACAGAGGAUUGAGCAUCA
B19: chr1:225611761:225611762:-_ENSG00000143815_ENST00000272163|hu_mus|hu_hu_hu_mus_True|1_18 (ssRNA)
RNA: GGGAGUUCUACAGUCCGACGAUCCCAGGCCAUCGGCCUCUGACCACUUCACCCUCAACAAACUUCCUACUUGGCAUUUUCUAAAAUUAGUCUGGCCGCGCUCCGGCGGGAACUCCAGACGGCUCCCGACAGUCACCCGCACAGCAACAGAGGAUUGAGCAUCA
B20: chr1:247070963:247070964:-_ENSG00000153207_ENST00000391829|hu_mus|motif|central (ssRNA)
RNA: GGGAGUUCUACAGUCCGACGAUCCUGAUUUGUCCUGUUGAUGUAACUCAGAGUAGAAAUGGCUACUCCCAAUGGGCUUACGGACUGGAAGCACAGGUGGCGCCCCUCUCUCAUCACUCUCUCUCUGAUGUGUGGUACUUCAGCCAACAGAGGAUUGAGCAUCA
B21: chr11:97025304:97025305:-_ENSMUSG00000001440_ENSMUST00000001479|mus_hu|FALSE|FALSE (ssRNA)
RNA: GGGAGUUCUACAGUCCGACGAUCAGCUACUACUCCAUCUGUGUGAUCCUCAUCUCCAGCAAUGUGGUCAAUGAAAGACAGAAUAAAUUCUACUCUGGGUUGUACCAGCAUCACAUCCGGGUGUACGUUCUCCUGAUCCCCCUUCAACAGAGGAUUGAGCAUCA
B22: chr2:25965407:25965408:-_ENSG00000143970_ENST00000336112|hu_hu|motif|central (ssRNA)
RNA: GGGAGUUCUACAGUCCGACGAUCCUGUGCUGCCUGAAUUAAAUCUCUGGCUAGGGUCUUUUCAUCAAAUGUUUGGCCUCGGGUGAACAGGUAAUUCUCCUUACUUAAAGUGGUUUGCUCAUUCAAUGGUAUCUCAGCCUUCACCAACAGAGGAUUGAGCAUCA

Substitutions are numbered along the chain they refer to. The full ranking holds about 24,000 sequences; the median of “enrichment r” is about 0.99, and the highest 2% start at about 3.7. The sample as a whole holds a higher share of the highest values than the screen did.

In the test the target is T1, UNK ZnF1-3. The test can be described thus: nsRBNS (natural sequence RNA bind-n-seq); RBNS binding buffer (assumed for nsRBNS): 25 mM Tris pH 7.5, 150 mM KCl, 3 mM MgCl2, 0.01% Triton X-100, 500 ug/ml BSA, 20 U/ml SUPERase-In, 4 C; UNK is unkempt and MSI1 is Musashi-1; names of the RNAs are library labels; protein concentration not given here; high values mean tight binding.
Turning to B1, the binding signal came to 1.06 enrichment R. Molecule B2 yielded a binding signal of 1.52 enrichment R. The same measure for B3: 0.694 enrichment R; for B4: 1.6 enrichment R. For B5, the binding signal turned out to be 1.04 enrichment R. B6: the binding signal was determined as 0.756 enrichment R. B7 showed a binding signal of 0.464 enrichment R.

As for B8, the binding signal worked out at 3.51 enrichment R.

Consider B9, for which the binding signal amounted to 0.772 enrichment R.

Take B10: the binding signal is 5.33 enrichment R.

B11 gave a binding signal of 0.76 enrichment R. As to B12, the binding signal is 4.56 enrichment R. As for B13, the binding signal was determined as 1.78 enrichment R.

Molecule B14 yielded a binding signal of 5.89 enrichment R.

Turning to B15, the binding signal is 1.63 enrichment R. In the case of B16 it was 3.46 enrichment R; in that of B17, 0.663 enrichment R; in that of B18, 5.25 enrichment R. Turning to B19, the binding signal was 1.37 enrichment R.

For B20, the binding signal turned out to be 1.02 enrichment R.

On to B21, for which the binding signal was determined as 1.13 enrichment R. In the case of B22 it was 0.753 enrichment R.
